Several values for one entry are separate records, joined by “and”; a condition that tells them apart may be missing. Equal entries are not always repeated.
Assays:
PIK4CB = test system: T1, PIK4CB
T1 construct: gene PI4KB

PIP5K2C = test system: T2, PIP5K2C
T2 construct: gene PIP4K2C

PKAC-alpha = test system: T3, PKAC-alpha
T3 construct: gene PRKACA

PFTK1 = test system: T4, PFTK1
T4 construct: gene CDK14
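Also: kd values determined as follow-up on hits from a single-replicate KINOMEscan panel screen.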

## Cc1cc(N2Cc3ccccc3C2)nc(Nc2ccc(S(=O)(=O)N3CCOCC3)cc2)n1.Cl [GSK1669917]
PIK4CB
  Kd: > 10 µM

## COc1cc2ncn(-c3cc(OCC4CCCO4)c(C(N)=O)s3)c2cc1OC (centres unmarked) [GSK204607]
PIP5K1C
  Kd: 7.7 µM
PLK1
  Kd: 0.013 µM
PLK2
  Kd: 0.0044 µM
PLK3
  Kd: 0.04 µM
PRKCI
  Kd: > 10 µM

## CN1C(=O)C(Nc2ccc(Cl)c(C(=O)O)c2)=C(c2ccc(Cl)cc2)C1=O [SB-404290]
PKN1
  Kd: > 10 µM

## CC(C)(C)c1ccc(C(=O)Nc2cn3cc(Cl)ccc3n2)cc1
PRKCI
  Kd: > 10 µM

## COc1ccc(CNC(=O)NC2CCN(c3ccnc(Nc4cc(OC)c(OC)c(OC)c4)n3)C2)cc1 (centres unmarked) [GSK1379748]
PIP5K2C
  Kd: 0.6 µM

## COc1ccc(Nc2nccc(-c3cccc(NC(=O)c4cc5cc(F)ccc5[nH]4)c3)n2)cc1 [GSK1229782]
PIP5K2C
  Kd: 1.4 µM

## Cc1cccc(-c2nc(C)cc(Nc3ccncc3)n2)n1 [GSK257997]
PRKD2
  Kd: 1.1 µM
PRKD3
  Kd: 1 µM

## O=S(=O)(c1ccc(-c2ccnc3[nH]ccc23)cc1)N1CCCC1 [GSK846226]
PKAC-alpha
  Kd: 0.26 µM

## O=c1cc(N2CCOCC2)nc2n(Cc3cccc(Cl)c3Cl)ccn12 [GSK2286295]
PIK3CB
  Kd: 0.0035 µM
PIK3CD
  Kd: 0.079 µM

## COc1ccccc1CNC(=O)c1cc(C(=O)c2ccccc2C)c[nH]1 [GSK364507]
PLK4
  Kd: > 10 µM

## CS(=O)(=O)c1ccc(-c2nc3n(c2-c2ccncc2)CCC3)cc1 [SKF-105942]
PIK4CB
  Kd: > 10 µM

## CCCc1ccc(S(=O)(=O)NC2CCN(c3ccnc(Nc4ccc(F)cc4)n3)C2)cc1 (centres unmarked) [GSK1379715]
PKAC-alpha
  Kd: > 10 µM

## Cc1cccc(-c2nc(Nc3ccncc3)c3ccccc3n2)n1 [GW855857]
PRKD1
  Kd: 0.0097 µM
PRKD2
  Kd: 0.017 µM

## Cc1c(Cn2ccn3c(=O)cc(N4CCOCC4)nc23)cccc1C(F)(F)F [GSK2289044]
PIK3CB
  Kd: 0.0015 µM
PIK3CD
  Kd: 0.17 µM

## COc1ccc(Nc2nccc(NCCNC(=O)Nc3ccccc3F)n2)cc1 [GSK1379901]
PRKD2
  Kd: > 10 µM

## COc1ccc2nc(-c3cccc(C)n3)nc(Nc3ccncc3)c2c1 [GSK204919]
PIKFYVE
  Kd: 1.2 µM
PRKD1
  Kd: 0.051 µM
PRKD2
  Kd: 0.034 µM
PRKD3
  Kd: 0.49 µM

## Cl.NC(=O)c1cccc(Nc2nccc(Nc3ccc(Oc4cccc(Cl)c4)c(Cl)c3)n2)c1 [GW659008]
PIK4CB
  Kd: > 10 µM

## COc1cc2ncnc(Nc3ccc4nc(-c5ccccc5)[nH]c4c3)c2cc1OC.Cl [GW282450]
PLK4
  Kd: 1.6 µM

## CSc1nn2c(=O)cc(N3CCOCC3)nc2n1Cc1cccc(C(F)(F)F)c1C [GSK2363608]
PIK3CB
  Kd: 0.00048 µM and 0.00026 µM
PIK3CD
  Kd: 0.064 µM and 0.047 µM

## Cc1ccc(C(=O)Nc2ccc(Nc3ccnc4cc(-c5ccccn5)ccc34)cc2O)cc1.Cl [GW440146]
PIK3CD
  Kd: > 10 µM

## Cc1cccc(-c2nc(Nc3ccc4[nH]ncc4c3)c3ccccc3n2)n1 [GW857175]
PIKFYVE
  Kd: 0.7 µM
PRKD1
  Kd: 0.019 µM
PRKD2
  Kd: 0.015 µM
PRKD3
  Kd: 0.011 µM

## Cc1cccc(-c2nc(Nc3cccc(C(N)=O)c3)c3ccccc3n2)n1 [GW876019]
PRKD3
  Kd: 0.82 µM

## O=C(Nc1n[nH]c2cc(-c3cccc(F)c3F)ccc12)C1CC1 [SB-733894]
PIKFYVE
  Kd: > 10 µM

## Nc1ncnc2[nH]c(-c3ccccc3)nc12 [AH5015]
PLK4
  Kd: > 10 µM

## CS(=O)(=O)c1ccc(-c2c(-c3ncn[nH]3)sc(N3CCOCC3)c2C#N)cc1
PIK3CA
  Kd: 0.021 µM
PIK3CB
  Kd: 0.077 µM

## CCn1c(-c2ccccn2)nc2cnccc21 [SB-736398]
PKAC-alpha
  Kd: > 10 µM

## Fc1cc(Cl)ccc1Nc1ccnc2cc(-c3ccc(CN4CCCCC4)o3)ccc12 [GW560116]
PKAC-alpha
  Kd: > 10 µM

## Cc1cccc(-c2cc(Nc3ccncc3)c3ccccc3n2)n1 [GSK223675]
PRKD1
  Kd: 0.1 µM
PRKD2
  Kd: 0.3 µM
PRKD3
  Kd: 0.21 µM

## COc1cc2nccc(Nc3ccc(NC(=O)c4ccc(C)cc4)c(O)c3)c2cc1OC.Cl [GW440132]
PFTK1
  Kd: > 10 µM
PIK3C2B
  Kd: > 10 µM
PIK3CA
  Kd: > 10 µM
PIK3CG
  Kd: > 10 µM

— publication PMC5540273 (PLoS ONE, 2017)
